High-throughput results: PubChem BioAssay, National Center for Advancing Translational Sciences (NCATS)
In the library only some 2.4% were active in any assay of this set; here they are far more common.
D2 PAM-1 – positively modulates the human D2 dopamine receptor allosterically; P14416; HEK293 T-REx D2, calcium flux, EC20 dopamine potentiation; potentiation, % at 10 µM; 340,000 compounds, 0.34% hits; AID 485347;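 active = potentiation over 3 SD above the plate norm, cut at about 30% in these data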; note: 0% is about no effect
Target sequence (P14416 whole entry, looked up): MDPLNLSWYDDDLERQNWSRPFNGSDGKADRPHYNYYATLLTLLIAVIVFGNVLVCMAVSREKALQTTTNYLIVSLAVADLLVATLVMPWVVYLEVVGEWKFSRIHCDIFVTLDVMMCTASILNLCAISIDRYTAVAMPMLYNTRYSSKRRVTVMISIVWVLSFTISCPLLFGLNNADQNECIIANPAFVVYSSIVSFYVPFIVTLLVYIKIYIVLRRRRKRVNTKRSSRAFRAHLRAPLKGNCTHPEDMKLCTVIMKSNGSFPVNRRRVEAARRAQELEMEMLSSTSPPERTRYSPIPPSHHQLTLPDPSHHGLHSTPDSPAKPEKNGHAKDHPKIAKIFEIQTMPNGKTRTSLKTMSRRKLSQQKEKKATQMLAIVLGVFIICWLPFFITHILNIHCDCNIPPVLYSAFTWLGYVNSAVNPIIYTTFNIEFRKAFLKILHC
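Using a no-wash calcium dye in inducible, force-coupled HEK293 Trex cells expressing D2, we tracked fluorescence each second for 180 s after compound, then for 180 s after EC20 dopamine to detect augmented signalling.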
D2 PAM-2 – potentiates the human D2 dopamine receptor allosterically; AID 624464; P14416; DiscoveRx D2 beta-arrestin cells, luminescence, 90 min; 100% = 57 uM dopamine signal; potentiation, % (concentration not given with the values); 360,000 compounds, 0.23% hits; in the data active = potentiation above about 50%; inconclusive = mostly about 30% to 49%
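PathHunter beta-arrestin assay in DiscoveRx D2 cells. Compounds were added with an EC20 of dopamine (50 nM final) for 90 min at 37 deg C. Luminescence was read 1 h after detection reagent, with 57 uM dopamine as the EC100 control.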
D2 antagonist – antagonizes the human D2 dopamine receptor | AID 485344 | P14416 | HEK293 TREx D2 cells, calcium flux, dopamine EC80 | 340,000 compounds, 2% hits | inhibition, % at 10 µM; in the data active = inhibition above about 30%; inactive = below that, where a call was filed; note: 0% is about no effect
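Read-out: kinetic calcium fluorescence (1 cycle/s) in inducible HEK293 T-REx D2 cells after an EC80 dopamine addition that followed 180 s compound preincubation. Loss of the dopamine response indicates antagonism.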
D2 ag-1 – D2 dopamine receptor (human) agonism | P14416 | HEK293 T-REx D2 cells, calcium flux agonist mode | activation, % at 2 µM | 340,000 compounds, 0.53% hits;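 active = activation over 3 SD above normal in the single-dose calcium agonist read, cut at about 30% in these data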; note: 0% is about no effect
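Agonism scored from kinetic calcium signal (1 read/sec, 180 s) following compound pin transfer, after a 10 s baseline. Cells: HEK293 Trex line expressing inducible D2 receptor coupled to calcium, dye-loaded after overnight culture at 30 C.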
D2 ag-2 – activates the human D2 dopamine receptor; P14416; DiscoveRx PathHunter D2 beta-arrestin, luminescence, 90 min; 100% = 57 uM dopamine signal; activation, % (test concentration not listed); 360,000 compounds, 0.084% hits; AID 624465; in the data active = activation above about 40%; inconclusive = between about 15% and that limit
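Agonist mode: compounds alone added to overnight-plated D2 PathHunter cells for 90 min at 37 C, with 57 uM final dopamine (EC100) defining full response. Beta-arrestin recruitment detected by chemiluminescent reagent, read after 1 h at ambient temperature.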
D3 ag – D3 receptor agonism confirmed, beta-arrestin readout; DiscoveRx D3 beta-arrestin cells, luminescence, 90 min; shares compounds with D2 ag-1; Potency, µM (titrated, usually from 76.9 µM), inactives show top-dose activation, most hits filed as activators; AID 720506; 2,300 compounds, 4% hits;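 note: potency is the fitted concentration of half-maximal effect; 100% = dopamine control response; nearly all actives have a fitted effect of over 70% in size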
D2 ag-3 – activates human D2 dopamine receptor in D3 counterscreen | shares compounds with D2 ag-1 | DiscoveRx PathHunter D2 beta-arrestin, luminescence, 90 min; response scale: percent relative to full dopamine signal | Potency, µM (highest dose often 76.9 µM), inactives show top-dose activation, most hits filed as activators | 2,300 compounds, 5.9% hits | AID 720507; note: potency is the fitted concentration of half-maximal effect; % of control where 0% means no effect; nearly all actives have a fitted effect of over 70% in size
Active calls of the source: *; ? = inconclusive; · = not tested or not shown. Unless noted, calls come from the whole dose curve; as a rule, active = well fitted activation curve with a large enough effect; inconclusive = small, poorly fitted or top-dose-only effect; inactive = flat fitted curve, though single readings scatter.

SMILES	D2 PAM-1	D2 PAM-2	D2 antagonist	D2 ag-1	D2 ag-2	D3 ag	D2 ag-3
CC(=O)c1ccc(OCC(O)CN2CCN(c3ccc(F)cc3)CC2)cc1 (centres undefined)	-49	-16	17	83*	9	20%	24%
O=S(=O)(NCC(c1cccnc1)N1CCN(Cc2ccccc2)CC1)c1ccccc1 (centres undefined)	-16	-11	30	61*	-6	-2%	6%
CC(C)c1ccc(Cc2cnc(NC(=O)c3ccc4c(c3)CC(c3ccccc3)OC4=O)s2)cc1 (centres undefined)	9	·	·	1	·	·	·
COc1cccc(C2CC(c3ccccc3Cl)n3nc(N)nc3N2)c1 (centres undefined)	-17	9	-11	71*	-1	-15%	-3%
COc1ccc(OC)c(CN2CCN(C(=O)c3cccs3)CC2)c1	-23	?	71*	82*	49*	23%	?
COC(=O)c1ccsc1NS(=O)(=O)c1ccccc1	-6	-1	-16	0	-5	·	·
COC(=O)c1cc2sc(Cl)cc2n1Cc1nc(-c2ccccc2F)oc1C	·	·	·	0	·	·	·
COc1cccc(CN2CCN(C(=O)c3cccs3)CC2)c1OC	-25	-4	71*	90*	?	?	?
Cc1ccc(OCC(=O)Nc2ccc3nc(SCC(=O)N4CCOCC4)sc3c2)cc1	-4	·	·	-1	·	·	·
O=C(Nc1nnc(S(=O)(=O)N2CCCCCC2)s1)c1ccccc1Cl	4	-6	·	2	2	·	·
Cc1cccc(C)c1OCC(O)CN1CCN(c2ccccc2)CC1 (centres undefined)	-28	-22	87*	80*	?	-2%	?
c1ccc(N=C(c2cccs2)N2CCOCC2)cc1	-14	-18	32*	1	-16	·	·
COC(=O)Cc1ccc(NC(=S)N2CCN(c3cccc(O)c3)CC2)cc1	-15	-5	24	44*	14	28µM*	?
Cc1noc(Cn2c(=O)c3cc4c(cc3n(CC(=O)Nc3ccccc3F)c2=O)OCO4)n1	-2	·	·	0	·	·	·
CC(C)(C)OC(=O)N1CCC(CC2CC(c3cccc(Br)c3)=NO2)(C(=O)NCC2CCCCC2)CC1 (centres undefined)	-7	-8	-15	0	-2	·	·
Cc1ccc(NS(=O)(=O)c2c(C)nc3sc(C)c(C)n3c2=O)cc1F	-2	·	·	2	·	·	·
O=C(CCN1CCCCC1)N/N=C/c1c[nH]c2ccccc12	-10	-19	-13	1	-4	·	·
COCCNC(=O)c1nn(-c2ccc(C)cc2)c(=O)n(C)c1=O	0	·	·	·	·	·	·
COc1ccccc1N1CCN(Cc2ccsc2)CC1	-31	-8	104*	56*	3	-7%	2%
COc1cc(C(=O)OCc2ccc(C)cc2)cc(NC(=O)c2cccs2)c1OC	20	9	38*	6	-5	-6%	22%
CCn1cnc2c1c(=O)n(Cc1csc(-c3ccccc3)n1)c(=O)n2Cc1ccccc1	7	-1	4	1	0	·	·
CC(=O)c1ccc(NC(=O)C(C)N2CCN(C/C=C/c3ccccc3)CC2)cc1 (centres undefined)	-14	-24	47*	20	5	?	2%
CCN1CCN(c2ncnc3scc(-c4ccc(OC)cc4)c23)CC1	-1	5	-13	41*	78*	0%	40µM*
COc1ccc(C)cc1NS(=O)(=O)c1ccc2oc(=O)c3ncn(C)c3c2c1	-3	·	·	1	·	·	·
O=C(C1CCCN1S(=O)(=O)c1cccc2cccnc12)N1CCN(c2ccccc2)CC1 (centres undefined)	5	-6	7	8	-3	-19%	-4%
SMILES	D2 PAM-1	D2 PAM-2	D2 antagonist	D2 ag-1	D2 ag-2	D3 ag	D2 ag-3
CS(=O)(=O)c1cc(C(=O)O)cc(NCc2ccccc2)c1Oc1ccccc1	·	-7	·	·	-4	·	·
CCCCN(CC)C(=O)C1CCCN(c2ncnc3c2nc2n3CCCCC2)C1 (centres undefined)	-7	·	·	0	·	·	·
CC(Sc1nnc(C(C)Oc2ccc(F)cc2)o1)C(=O)NCc1ccc2c(c1)OCO2 (centres undefined)	·	-12	·	·	4	·	·
COc1cccc(-c2ccc3c(N)c(C(=O)NCc4ccc(Cl)cc4)sc3n2)c1	-4	·	·	0	·	·	·
COc1ccc(OC)c(CCNC(=O)Cn2nc(C)n3c(cc4sccc43)c2=O)c1	-2	·	·	0	·	·	·
COc1ccc2cc(CN(CCc3ccccc3)Cc3nnnn3CC3CCCO3)c(=O)[nH]c2c1 (centres undefined)	-7	-12	-30	2	1	·	·
COc1ccccc1NS(=O)(=O)c1ccc(C(=O)N2CCCC(C(F)(F)F)C2)cc1 (centres undefined)	-15	-5	13	-1	0	2%	-2%
CC(Nc1c[nH]c(=O)[nH]c1=O)c1ccccc1 (centres undefined)	4	-6	69*	1	0	0%	0%
CSc1ncc(Cl)c(C(=O)Nc2ccc(S(=O)(=O)N3CCC(C)CC3)cc2)n1	6	·	·	2	·	·	·
O=C(O)CCn1cc(-c2ccc(F)cc2)nc1-c1ccncc1	·	-7	·	·	-1	-13%	-5%
COc1ccc(OCC(O)CNC(C)c2ccccc2)cc1 (centres undefined)	6	-5	-10	2	-1	·	·
CCN(CC)C(=O)c1cccc(NC(=O)CCc2nc3sc4c(c3c(=O)[nH]2)CCCC4)c1	-1	-19	-12	-1	1	-5%	7%
CCOC(=O)c1ccc(NC(=O)CN2CCN(c3ccccc3)CC2)cc1	-17	19	62*	65*	?	?	?
CC(O)(Cc1ccccn1)Cc1ccccn1	·	-4	·	·	1	·	·
COc1cccc(C2CC(=O)Nc3cc4c(cc32)CCC4)c1 (centres undefined)	13	-4	10	-1	-7	23%	10%
Cc1ccsc1CN1CCN(c2ccccn2)CC1	-24	?	77*	79*	50*	?	2.5µM*
